Data as given in PubChem BioAssay AID1159580 (chemical genetic matrix, 2015).
In all, about 5,500 compounds went through this assay and about 2,000 (36%) were called active. Inconclusive results (about 18%) are left out. No stated cut-off is given here; in the data, active means normalized growth mostly below about 0.91 (no sharp cut-off); inconclusive means no clear call, values can overlap the other calls; inactive means mostly above about 0.92. The list shows a part of the results.

Test: chemical genetic growth profiling, strain panel (AID 1159580);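 further: tested at 20 µM; growth read once vehicle control cultures reached saturation at 30 °C; 1 = growth at the plate median or of vehicle wells; lower values mean less growth of the strain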
Settings: S. cerevisiae deletion strains, growth OD

Measured: normalized growth

Nc1ncnc2c1ncn2[C@@H]1O[C@H](CO)[C@H](O)C1O (some centres undefined)
inactive: locus YAL040C, strain CLN3, active compounds read low 0.999 | locus YCL061C, strain MRC1 (second series), active compounds read low 0.998 | locus YDR363W, strain ESC2, active compounds read low 1.01 | locus YER002W, strain NOP16, active compounds read low 1.01 | locus YNL153C, strain GIM3, active compounds read low 1.04 | locus YNL175C, strain NOP13, active compounds read low 1.02 | locus YNL197C, strain WHI3, active compounds read low 1.02 | locus YNL224C, strain SQS1, active compounds read low 1.02 | locus YOR083W, strain WHI5 (second series), active compounds read low 1.07
